{"source": "PubChem BioAssay (NCI)", "note": "This is part of a sample that, as a whole, favours compounds with a hit. Of some 83,000 tested, about 20% had one in any assay.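 Note: values are percent growth. 100 is the growth of untreated cells, values between 100 and 0 indicate rising inhibition; between -100 and 0 indicates cell death.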 Calls of active or inactive are those of the source. The calls were made as follows: active = growth percent below 10; inactive = the rest."}
{"system": "IGROV1 ovarian", "test": "NCI-60 one-dose screen, 48 h (100 = growth as untreated, 0 = no growth, -100 = all killed)", "conditions": "10 µM unless noted"}
{"smiles": "OCC1C2C=CC(C2)C1CO", "note": "(stereo not drawn)", "growth": "101% (inactive)"}
{"smiles": "Fc1ccc(Cc2ccc(F)cc2)cc1", "growth": "102% (inactive)"}
{"smiles": "O=c1ccc2cc3ccccc3cc2[nH]1", "growth": "98.2% (inactive)"}
{"smiles": "COc1ccc(-c2nn(-c3ccccc3)cc2/C=C/C(=O)OCc2cn(-c3ccc(F)c(Cl)c3)nn2)cc1", "growth": "86.2% (inactive)"}
{"smiles": "COc1ccccc1N1CCN(CCn2c(=O)c3c(c4ccccc4n3C)n(C)c2=O)CC1", "growth": "104% (inactive)"}
{"smiles": "CCCCCCCCCCNC(=O)CCl", "growth": "44.1% (inactive)"}
{"smiles": "N=S(=O)(NC(=O)c1ccc(Cl)cc1Cl)c1ccc(Br)s1", "note": "(stereo not drawn)", "growth": "-1.49% (active)"}
{"smiles": "CCOC(=O)/C=C/C(=O)[C@H](CC(C)C)NC(=O)[C@H](Cc1ccccc1)NC(=O)OCc1ccccc1", "growth": "75.6% (inactive)"}
{"smiles": "COC1/C=C\\OC2(C)Oc3c(C)c(O)c4c(O)c(c(CN(C)CCO)c(O)c4c3C2=O)NC(=O)/C(C)=C\\C=C/C(C)C(O)C(C)C(O)C(C)C(OC(C)=O)C1C", "note": "(stereo not drawn)", "growth": "95.9% (inactive)"}
{"smiles": "COc1nc2c(cc1S(=O)(=O)c1ccccc1)CCc1c-2cnn1Cc1ccccc1", "growth": "80.5% (inactive)"}
{"smiles": "O=S(=O)(NCCCNc1cc(-c2cn(-c3ccccc3)nc2-c2ccccc2)ccn1)c1ccc(C(F)(F)F)cc1", "growth": "59.2% (inactive)"}
{"smiles": "N#CC1=C(N)Oc2c(ccc3ccccc23)C1c1cccs1", "note": "(stereo not drawn)", "growth": "60.3% (inactive)"}
{"smiles": "CCN(CC)CCCNc1cc(OC)cc2nc3cc(Cl)ccc3nc12", "growth": "-29.9% (active)"}
{"smiles": "O=C(CN1CCN(c2cc3c(cc2F)c(=O)c(C(=O)O)cn3C2CC2)CC1)Nc1nc(-c2ccc(Cl)cc2)cs1", "growth": "38.6% (inactive)"}
{"smiles": "O=C1CC(c2nc3ccccc3[nH]2)CN1C1CCCCC1", "note": "(stereo not drawn)", "growth": "108% (inactive)"}
{"smiles": "COc1cc(OC)c(/C=C/c2cc[n+](C)c3ccccc23)c(OC)c1", "growth": "6.79% (active)"}
{"smiles": "CCCCCN(CCCCC)CCC[C@@H](C)[C@H]1CC[C@H]2[C@@H]3[C@H](OCCCN)C[C@@H]4C[C@H](OCCCN)CC[C@]4(C)[C@H]3C[C@H](OCCCN)[C@]12C", "growth": "29.6% (inactive)"}
{"smiles": "COc1cc(OC)c(/C=C/S(=O)(=O)Cc2ccc(OC)c(N)n2)c(OC)c1", "growth": "26.4% (inactive)"}
{"smiles": "CC(=O)C1=C(O)C=C2Oc3c(C(=O)/C=C/c4cc(C(F)(F)F)cc(C(F)(F)F)c4)c(O)c(C)c(O)c3[C@]2(C)C1=O", "growth": "-6.87% (active)"}
{"smiles": "Cc1cc(Nc2nc(N3CCOCC3)nc3ccccc23)n[nH]1", "growth": "30.9% (inactive)"}
{"smiles": "COc1cc(OC)c(/C=C/C(=O)c2c(OC)cc(OC)cc2OC)c(OC)c1", "growth": "30.1% (inactive)"}
{"smiles": "c1ccc(CSc2ncnc3nc[nH]c23)nc1", "growth": "105% (inactive)"}
{"smiles": "CN1CCOCCOCCOc2ccccc2NC(=O)c2nc(cnc2N)-c2ccc(cc2)S1(=O)=O", "growth": "50.8% (inactive)"}
{"smiles": "COc1cc(/C=N/N(C)C)ccc1O", "growth": "104% (inactive)"}
{"smiles": "O=C(/C=C/c1ccc(B(O)O)cc1)/C=C/c1ccc(B(O)O)cc1", "growth": "-73.3% (active)"}
{"smiles": "CCC(=O)OCc1cccc(OC)c1", "growth": "81% (inactive)"}
{"smiles": "COc1cnc2c(c1)C(=O)c1c-2n(CCCBr)c(=O)c2cc([N+](=O)[O-])ccc12", "growth": "2.21% (active)"}
{"smiles": "C/C(=C(/c1ccc(O)cc1)c1ccc(OCCN2CCCC2)cc1)c1ccccc1", "growth": "76.1% (inactive)"}
{"smiles": "CCCCCCCCCc1cc(CN2CCCCC2)c(O)c(CN2CCCCC2)c1", "growth": "75.9% (inactive)"}
{"smiles": "COc1cc(NC(N)=NCC(C)(C)COc2ccc(C(F)(F)F)cc2)cnc1C#N", "growth": "43.9% (inactive)"}
{"smiles": "COc1ccc2nc(NC(=O)c3cccnc3Nc3cc(OC)c(OC)c(OC)c3)sc2c1", "growth": "68.6% (inactive)"}
{"smiles": "CCN(CC)CCC(=O)c1ccc(OC)c2ccccc12", "growth": "91.6% (inactive)"}
{"smiles": "COc1ccc(/C=C2\\N=C3Sc4cc(Cl)ccc4C(=O)N3C2=O)cc1", "growth": "107% (inactive)"}
{"smiles": "Nc1c(C(=O)Nc2ccccc2)sc2nc3c(cc12)CN(CCc1ccccc1)CC3", "growth": "96.5% (inactive)"}
{"smiles": "CC(C)Oc1nc2c(c(=O)n(C)c(=O)n2C)n1C", "growth": "102% (inactive)"}
{"system": "OVCAR-3 ovarian", "test": "NCI-60 one-dose screen, 48 h (100 = growth as untreated, 0 = no growth, -100 = all killed)", "conditions": "10 µM unless noted"}
{"smiles": "OCC1C2C=CC(C2)C1CO", "note": "(stereo not drawn)", "growth": "107% (inactive)"}
{"smiles": "Fc1ccc(Cc2ccc(F)cc2)cc1", "growth": "112% (inactive)"}
{"smiles": "O=c1ccc2cc3ccccc3cc2[nH]1", "growth": "87.4% (inactive)"}
{"smiles": "COc1ccc(-c2nn(-c3ccccc3)cc2/C=C/C(=O)OCc2cn(-c3ccc(F)c(Cl)c3)nn2)cc1", "growth": "68.2% (inactive)"}
{"smiles": "COc1ccccc1N1CCN(CCn2c(=O)c3c(c4ccccc4n3C)n(C)c2=O)CC1", "growth": "103% (inactive)"}
{"smiles": "CCCCCCCCCCNC(=O)CCl", "growth": "52.8% (inactive)"}
{"smiles": "N=S(=O)(NC(=O)c1ccc(Cl)cc1Cl)c1ccc(Br)s1", "note": "(stereo not drawn)", "growth": "105% (inactive)"}
{"smiles": "CCOC(=O)/C=C/C(=O)[C@H](CC(C)C)NC(=O)[C@H](Cc1ccccc1)NC(=O)OCc1ccccc1", "growth": "30% (inactive)"}
{"smiles": "COC1/C=C\\OC2(C)Oc3c(C)c(O)c4c(O)c(c(CN(C)CCO)c(O)c4c3C2=O)NC(=O)/C(C)=C\\C=C/C(C)C(O)C(C)C(O)C(C)C(OC(C)=O)C1C", "note": "(stereo not drawn)", "growth": "111% (inactive)"}
{"smiles": "COc1nc2c(cc1S(=O)(=O)c1ccccc1)CCc1c-2cnn1Cc1ccccc1", "growth": "64.5% (inactive)"}
{"smiles": "O=S(=O)(NCCCNc1cc(-c2cn(-c3ccccc3)nc2-c2ccccc2)ccn1)c1ccc(C(F)(F)F)cc1", "growth": "72% (inactive)"}
{"smiles": "N#CC1=C(N)Oc2c(ccc3ccccc23)C1c1cccs1", "note": "(stereo not drawn)", "growth": "-38.8% (active)"}
{"smiles": "CCN(CC)CCCNc1cc(OC)cc2nc3cc(Cl)ccc3nc12", "growth": "-48.9% (active)"}
{"smiles": "O=C(CN1CCN(c2cc3c(cc2F)c(=O)c(C(=O)O)cn3C2CC2)CC1)Nc1nc(-c2ccc(Cl)cc2)cs1", "growth": "14.2% (inactive)"}
{"smiles": "O=C1CC(c2nc3ccccc3[nH]2)CN1C1CCCCC1", "note": "(stereo not drawn)", "growth": "110% (inactive)"}
{"smiles": "COc1cc(OC)c(/C=C/c2cc[n+](C)c3ccccc23)c(OC)c1", "growth": "-26.6% (active)"}
{"smiles": "CCN(CC)c1ccc(CNc2cc(C)nc3ccc(OC)cc23)cc1", "growth": "51.6% (inactive)"}
{"smiles": "CCCCCN(CCCCC)CCC[C@@H](C)[C@H]1CC[C@H]2[C@@H]3[C@H](OCCCN)C[C@@H]4C[C@H](OCCCN)CC[C@]4(C)[C@H]3C[C@H](OCCCN)[C@]12C", "growth": "107% (inactive)"}
{"smiles": "COc1cc(OC)c(/C=C/S(=O)(=O)Cc2ccc(OC)c(N)n2)c(OC)c1", "growth": "-27.7% (active)"}
{"smiles": "CC(=O)C1=C(O)C=C2Oc3c(C(=O)/C=C/c4cc(C(F)(F)F)cc(C(F)(F)F)c4)c(O)c(C)c(O)c3[C@]2(C)C1=O", "growth": "-50.5% (active)"}
{"smiles": "Cc1cc(Nc2nc(N3CCOCC3)nc3ccccc23)n[nH]1", "growth": "58.6% (inactive)"}
{"smiles": "COc1cc(OC)c(/C=C/C(=O)c2c(OC)cc(OC)cc2OC)c(OC)c1", "growth": "6.92% (active)"}
{"smiles": "c1ccc(CSc2ncnc3nc[nH]c23)nc1", "growth": "104% (inactive)"}
{"smiles": "C=C(CN1CCN(c2cccc(C(F)(F)F)n2)CC1)c1ccc(C(=O)Nc2ccccc2N)cc1", "growth": "-38.2% (active)"}
{"smiles": "CN1CCOCCOCCOc2ccccc2NC(=O)c2nc(cnc2N)-c2ccc(cc2)S1(=O)=O", "growth": "43.7% (inactive)"}
{"smiles": "COc1cc(/C=N/N(C)C)ccc1O", "growth": "109% (inactive)"}
{"smiles": "O=C(/C=C/c1ccc(B(O)O)cc1)/C=C/c1ccc(B(O)O)cc1", "growth": "27.8% (inactive)"}
{"smiles": "CCC(=O)OCc1cccc(OC)c1", "growth": "107% (inactive)"}
{"smiles": "COc1cnc2c(c1)C(=O)c1c-2n(CCCBr)c(=O)c2cc([N+](=O)[O-])ccc12", "growth": "-44.1% (active)"}
{"smiles": "C/C(=C(/c1ccc(O)cc1)c1ccc(OCCN2CCCC2)cc1)c1ccccc1", "growth": "74% (inactive)"}
{"smiles": "CCCCCCCCCc1cc(CN2CCCCC2)c(O)c(CN2CCCCC2)c1", "growth": "41.9% (inactive)"}
{"smiles": "CCCCN(CC)CCCCCCCCCCN1CCCc2cc(OC)ccc21", "growth": "13.6% (inactive)"}
{"smiles": "COc1cc(NC(N)=NCC(C)(C)COc2ccc(C(F)(F)F)cc2)cnc1C#N", "growth": "67.5% (inactive)"}
{"smiles": "COc1ccc2nc(NC(=O)c3cccnc3Nc3cc(OC)c(OC)c(OC)c3)sc2c1", "growth": "-62.5% (active)"}
{"smiles": "CCN(CC)CCC(=O)c1ccc(OC)c2ccccc12", "growth": "109% (inactive)"}
{"smiles": "COc1ccc(/C=C2\\N=C3Sc4cc(Cl)ccc4C(=O)N3C2=O)cc1", "growth": "104% (inactive)"}
{"smiles": "Nc1c(C(=O)Nc2ccccc2)sc2nc3c(cc12)CN(CCc1ccccc1)CC3", "growth": "109% (inactive)"}
{"smiles": "CC(C)Oc1nc2c(c(=O)n(C)c(=O)n2C)n1C", "growth": "110% (inactive)"}
